The record followed here is PubChem BioAssay (NCATS).

The structures appear in SMILES notation. Inconclusive results are not listed. Active and inactive are the calls of the source. Unless noted, the call rests on the fitted dose curve; in most records, active means well fitted curve in the direction sought with a large enough effect; inconclusive means small, poorly fitted or top-dose-only effect, or another doubt; inactive means no such curve, though single readings can be large; an effect the other way counts as inactive or inconclusive.

Assay [1] in a line: Validation of Assay for Modulators of Lamin A Splicing (AID 1459; active means well fitted curve in the direction sought with a large enough effect in the signal ratio; the % refers to the signal ratio;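 further: cells exposed to compound for two days before reading; 0% is about no effect; ratio rise marks activators and ratio drop marks inhibitors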). A digest of the protocol: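 S3 HeLa cells stably expressing a lamin A-EGFP splicing minigene and DsRed2 were seeded at 600 cells/well in Opti-MEM with 2% FBS, pin-dosed, and incubated 48 hrs at 37 °C, 5% CO2. Laser-scanning cytometry (488 nm) gave GFP/RFP total intensity ratio.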
Assay [2] has as its target DNA repair nuclease/redox regulator APEX1 (Homo sapiens) (UniProt P27695). In words: qHTS Validation Assay for Inhibitors of the Human Apurinic/apyrimidinic Endonuclease 1 (APE1) (AID 1705;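 further: TAMRA fluorescence gain over two minutes as APE1 cuts a quenched THF abasic duplex; on the % scale 0 is the no-effect control and ±100 the full control effect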). A digest of the protocol: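 Human APE1 was preincubated with compound for 15 min at room temperature, then 50 nM (final) THF-abasic double-stranded DNA substrate bearing 5'-TAMRA and 3'-BHQ-2 was added. Incision-driven fluorescence rise (ex 525/em 598 nm) was read kinetically.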
A general note: In qHTS, concentration-response curves come from the screen itself.

Assay [3] in a line: Counterscreen for APE1 Inhibitors: Fluorescent Dye Displacement Validation Assay (AID 1707).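 Further: plate controls were ThO with dsDNA and no compound for no effect and ThO without dsDNA for full effect.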 In a few lines: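 Assay buffer: Tris-HCl pH7.5 with 50mM NaCl, 2 mM MgCl2, 0.01% Tween-20. Dye 250 nM, duplex 50 nM final. Readout: decrease in ThO endpoint fluorescence, 480 nm excitation, 540 nm emission.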
On the technique in general: Counterscreens check selectivity or assay interference.

Assay [4] is described as follows: qHTS for differential inhibitors of proliferation of Plasmodium falciparum line GB4 (AID 1816).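 Further: parasite growth measured after 72 h incubation; 0% = vehicle DMSO and -100% = reference inhibitor.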 To be noted: Potency: Plasmodium falciparum GB4 proliferation inhibition.
Assay [5] is described as follows: qHTS for differential inhibitors of proliferation of Plasmodium falciparum line 3D7 (AID 1876).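 Further: parasite growth measured after three days of culture; 0% = vehicle wells and -100% = reference inhibitor wells.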
The nature of assay [6]: qHTS for differential inhibitors of proliferation of Plasmodium falciparum line D10 (AID 1877).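 Further: parasites grown with compound for 72 h before DNA staining; plate controls were vehicle wells for no effect and reference inhibitor wells for full effect.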
The nature of assay [7]: qHTS for differential inhibitors of proliferation of Plasmodium falciparum line HB3 (AID 1886).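 Further: parasites grown with compound for 72 h before SYBR Green readout; plate controls were vehicle for no effect and reference inhibitor for full effect.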 To be noted: Potency: Plasmodium falciparum HB3 proliferation inhibition.
Assay [8] concerns the target ATP-dependent DNA helicase Q1 (Homo sapiens) (UniProt P46063). In words: qHTS Validation Assay for Inhibitors of RecQ-Like Dna Helicase 1 (RECQ1) (AID 2353).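 Further: plate controls were DMSO vehicle for no effect and enzyme-free control for full effect.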 In a few lines:
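50 nM RECQ1T1 preincubated 15 min with compound in Tris pH 8.0 buffer with MgCl2, DTT, Tween-20 and 2.5 ug/ml poly(dI-dC); started with 200 nM TAMRA/BHQ-2 forked duplex and 2 mM ATP. Unwinding read as fluorescence (525/598 nm), two reads 2 h apart.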

Assay [9] can be described thus: Validation screen for small molecules that induce DNA re-replication in MCF 10A normal breast cells (AID 463097). Further: 0% is about no effect; nearly all actives have a fitted effect of over 60% in size. In a few lines:
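Readout: Hoechst nuclear fluorescence intensity, 405 ex / 500-530 em, by scanning plate imager; re-replication scored as increase in nuclei with elevated DNA content. Cells exposed to compound 48 hr, 37 C, 5% CO2 beforehand.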

Assay [10] in a line: Quantitative high throughput screen for delayed death inhibitors of the malarial parasite plastid, 96 hour incubation (AID 488745). Further: on the % scale 0 is the no-effect control and ±100 the full control effect; nearly all actives have a fitted effect of over 70% in size. In a few lines: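 P. falciparum carrying an integrated firefly luciferase reporter, grown in erythrocytes (2% hematocrit, 0.1% parasitemia final) in RPMI 1640/0.5% Albumax, was exposed to compound for 96 h (two generations) at 37 C, 5% CO2. Luminescence decrease indicated growth inhibition.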

A short description of assay [11]: Quantitative high throughput screen for delayed death inhibitors of the malarial parasite plastid, 48 hour incubation (AID 488752). Further: on the % scale 0 is the no-effect control and ±100 the full control effect; nearly all actives have a fitted effect of over 65% in size. In a few lines: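 Erythrocytes infected with P. falciparum carrying an integrated firefly luciferase reporter (2% hematocrit, 0.1% parasitemia final) were exposed to compounds in RPMI 1640/0.5% Albumax for 48 h at 37 C, 5% CO2. Growth inhibition was scored as reduced luminescence.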

Assay [12] has as its target Transient receptor potential cation channel subfamily V member 1 (Homo sapiens) (UniProt Q8NER1). In words: HTS Assay for Compounds that Act as Enhancers of the Vanilloid Receptor 1 (AID 488979). Further: 0% is about no effect. In a few lines: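 Calcium influx kinetics via Fluo-8 (480/520 nm) in TRPV1-expressing cells, 2000/well cultured overnight at 35.5C. Compound-alone read 3 min (agonist phase), followed by EC20 capsaicin challenge for 2 min (enhancer phase).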

The target in assay [13] is Thyrotropin receptor (Homo sapiens) (UniProt P16473). Description: qHTS Assay for Antagonists of the Thyroid Stimulating Hormone Receptor (AID 488980). Further: 0% is about no effect. A digest of the protocol:
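HEK293 cells transfected with human TSHR, suspended in HEPES-buffered HBSS with 70 uM RO 20-1724, were treated with compounds plus TSH at EC80 (4 nM final). cAMP was measured by competitive HTRF (cryptate anti-cAMP antibody, cAMP-d2 acceptor).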

The target of assay [14] is Thyrotropin-releasing hormone receptor (Homo sapiens) (UniProt P34981). Description: qHTS for Small Molecule Agonists and Allosteric Enhancers of Human TRH Receptor: Validation Screen for Agonists (AID 493127;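 active means calcium activation more than 3 SD above the typical response in the agonist read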;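 further: intracellular calcium rise by fluo-8 fluorescence before TRH EC20 addition; 0% is about no effect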). To be noted: TRH receptor agonist cell assay; at 2 µM; stronger effect = higher value. In a few lines: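 TRHR-expressing cells were plated overnight in serum-containing medium, then loaded with fluo-8 calcium dye at room temperature for 30 min–1.5 h. After a 10 s baseline, compound was pin-transferred and calcium fluorescence (ex 480/em 530) read kinetically for agonist response.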

Assay [15] concerns the target Galactokinase (Homo sapiens) (UniProt P51570). In words: qHTS Validation Assay for Inhibitors of Human Galactokinase (GALK) (AID 493189). Further: 0% is about no effect. In a few lines: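 GALK (5 nM) with 35 uM ATP and 100 uM galactose in HEPES pH8.0, MgCl2, NaCl, DTT, BSA; 1 h at room temperature. Residual ATP read by Kinase-Glo Plus luminescence after 10 min.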
The nature of assay [16]: Validation screen for small molecules that induce DNA re-replication in SW480 colon adenocarcinoma cells (AID 504364). Further: 0% is about no effect. In a few lines: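 SW480 cells seeded at 250 per well were exposed to compound or DMSO for 48 hr at 37 C, 5% CO2, then stained with Hoechst for 40 min. DNA content per nucleus was imaged (405 nm ex, 500-530 nm em).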
The nature of assay [17]: qHTS Assay for Lipid Storage Modulators (AID 1519; calls by dose curve; on activity change, negative = inhibition: on the % scale 0 is the no-effect control and ±100 the full control effect). The conditions noted are these: Drosophila S3 cells, BODIPY lipid droplet/cell ratio, laser cytometry, cells loaded with oleic acid. A digest of the protocol:
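Cells seeded at 5,000 per well were treated with compounds over a concentration series and loaded with oleic acid (400 uM, as added). Lipid droplet fluorescence (488 nm excitation, 500-530 nm channel) was read by laser-scanning cytometry and normalized to 20 uM Triacsin C.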

Assay [18] has as its target Glutathione peroxidase 1 (Homo sapiens) (UniProt P07203). Description: Primary qHTS Assay for Inhibitors of Recombinant Selenoprotein Glutathione Peroxidase 1 (GPX1) (AID 1845191). Further: on the % scale 0 is the no-effect control and ±100 the full control effect; nearly all actives have a fitted effect of over 65% in size. A digest of the protocol: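 10 nM GPX1 + cpd, 30 min RT; start w/ 1 mM GSH, 0.5 mM cumene hydroperoxide, 0.5 mM NADPH, 100 nM GR, 0.01% BSA; buffer 50 mM Tris-HCl pH 7.5, 2 mM EDTA, 150 mM NaCl; Fl 340/450, 0 & 15 min.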

Where [19] appears, read: measured here: cell count channel max response.
The mark [20] stands for this setting: measured here: lipid channel max response.

Galactokinase (Homo sapiens), sequence (P51570 whole entry, looked up): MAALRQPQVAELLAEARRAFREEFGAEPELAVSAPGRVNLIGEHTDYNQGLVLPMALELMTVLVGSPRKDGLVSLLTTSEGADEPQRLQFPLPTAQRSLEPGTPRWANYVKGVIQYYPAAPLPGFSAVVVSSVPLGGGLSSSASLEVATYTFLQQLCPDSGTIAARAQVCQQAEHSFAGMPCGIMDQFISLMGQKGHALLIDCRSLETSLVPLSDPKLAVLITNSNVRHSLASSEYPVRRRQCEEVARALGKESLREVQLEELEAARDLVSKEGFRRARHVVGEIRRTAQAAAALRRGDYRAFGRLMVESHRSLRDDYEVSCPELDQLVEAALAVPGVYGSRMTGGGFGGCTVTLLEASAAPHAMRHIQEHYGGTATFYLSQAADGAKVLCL
Thyrotropin receptor (Homo sapiens), sequence (P16473 whole entry, looked up): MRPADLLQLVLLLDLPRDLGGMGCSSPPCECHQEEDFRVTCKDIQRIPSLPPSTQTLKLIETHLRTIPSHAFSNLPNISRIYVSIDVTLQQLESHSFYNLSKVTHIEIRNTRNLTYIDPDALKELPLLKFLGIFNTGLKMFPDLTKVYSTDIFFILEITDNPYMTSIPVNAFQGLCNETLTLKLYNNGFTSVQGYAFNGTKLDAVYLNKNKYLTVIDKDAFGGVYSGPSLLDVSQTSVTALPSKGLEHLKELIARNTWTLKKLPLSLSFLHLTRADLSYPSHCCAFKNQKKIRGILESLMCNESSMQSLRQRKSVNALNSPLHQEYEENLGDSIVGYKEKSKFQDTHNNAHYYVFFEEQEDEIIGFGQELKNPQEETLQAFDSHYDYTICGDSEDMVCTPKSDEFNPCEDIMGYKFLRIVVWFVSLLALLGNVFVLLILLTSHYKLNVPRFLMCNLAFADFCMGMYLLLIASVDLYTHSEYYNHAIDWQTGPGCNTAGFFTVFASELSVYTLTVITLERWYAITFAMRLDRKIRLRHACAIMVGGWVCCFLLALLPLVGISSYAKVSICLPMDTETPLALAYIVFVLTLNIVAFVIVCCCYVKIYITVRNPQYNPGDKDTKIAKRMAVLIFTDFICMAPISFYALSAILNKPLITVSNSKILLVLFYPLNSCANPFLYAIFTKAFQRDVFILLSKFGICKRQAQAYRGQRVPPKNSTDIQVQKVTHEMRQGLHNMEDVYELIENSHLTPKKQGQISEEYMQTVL
Thyrotropin-releasing hormone receptor (Homo sapiens), sequence (P34981 whole entry, looked up): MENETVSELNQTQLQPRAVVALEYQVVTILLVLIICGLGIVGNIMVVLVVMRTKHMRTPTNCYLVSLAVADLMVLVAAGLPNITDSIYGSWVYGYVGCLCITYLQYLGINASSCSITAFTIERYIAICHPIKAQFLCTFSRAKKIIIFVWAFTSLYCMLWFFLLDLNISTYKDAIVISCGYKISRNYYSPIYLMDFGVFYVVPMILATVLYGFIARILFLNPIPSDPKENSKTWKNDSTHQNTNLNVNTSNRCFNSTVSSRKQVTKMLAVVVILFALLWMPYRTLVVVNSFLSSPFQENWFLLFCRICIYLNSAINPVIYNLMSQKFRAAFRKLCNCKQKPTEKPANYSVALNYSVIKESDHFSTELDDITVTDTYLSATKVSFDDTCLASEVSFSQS
ATP-dependent DNA helicase Q1 (Homo sapiens), sequence (P46063 whole entry, looked up): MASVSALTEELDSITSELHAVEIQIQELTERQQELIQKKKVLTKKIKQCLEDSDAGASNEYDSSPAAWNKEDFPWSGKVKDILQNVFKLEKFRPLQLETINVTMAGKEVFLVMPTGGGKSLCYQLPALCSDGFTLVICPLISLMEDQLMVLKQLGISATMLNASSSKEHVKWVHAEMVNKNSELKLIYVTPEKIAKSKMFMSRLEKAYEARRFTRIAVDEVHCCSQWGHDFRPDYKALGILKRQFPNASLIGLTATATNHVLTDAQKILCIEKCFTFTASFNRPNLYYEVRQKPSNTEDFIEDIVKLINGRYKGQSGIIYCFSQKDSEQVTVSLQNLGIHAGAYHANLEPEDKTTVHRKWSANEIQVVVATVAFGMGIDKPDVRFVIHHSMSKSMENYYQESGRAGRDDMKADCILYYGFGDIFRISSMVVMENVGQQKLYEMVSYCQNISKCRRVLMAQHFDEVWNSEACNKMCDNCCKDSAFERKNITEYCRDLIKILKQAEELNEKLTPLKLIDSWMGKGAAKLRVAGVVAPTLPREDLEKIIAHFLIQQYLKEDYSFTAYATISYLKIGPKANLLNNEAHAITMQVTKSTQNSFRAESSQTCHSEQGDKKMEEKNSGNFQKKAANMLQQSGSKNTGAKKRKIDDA
Transient receptor potential cation channel subfamily V member 1 (Homo sapiens), sequence (Q8NER1 whole entry, looked up): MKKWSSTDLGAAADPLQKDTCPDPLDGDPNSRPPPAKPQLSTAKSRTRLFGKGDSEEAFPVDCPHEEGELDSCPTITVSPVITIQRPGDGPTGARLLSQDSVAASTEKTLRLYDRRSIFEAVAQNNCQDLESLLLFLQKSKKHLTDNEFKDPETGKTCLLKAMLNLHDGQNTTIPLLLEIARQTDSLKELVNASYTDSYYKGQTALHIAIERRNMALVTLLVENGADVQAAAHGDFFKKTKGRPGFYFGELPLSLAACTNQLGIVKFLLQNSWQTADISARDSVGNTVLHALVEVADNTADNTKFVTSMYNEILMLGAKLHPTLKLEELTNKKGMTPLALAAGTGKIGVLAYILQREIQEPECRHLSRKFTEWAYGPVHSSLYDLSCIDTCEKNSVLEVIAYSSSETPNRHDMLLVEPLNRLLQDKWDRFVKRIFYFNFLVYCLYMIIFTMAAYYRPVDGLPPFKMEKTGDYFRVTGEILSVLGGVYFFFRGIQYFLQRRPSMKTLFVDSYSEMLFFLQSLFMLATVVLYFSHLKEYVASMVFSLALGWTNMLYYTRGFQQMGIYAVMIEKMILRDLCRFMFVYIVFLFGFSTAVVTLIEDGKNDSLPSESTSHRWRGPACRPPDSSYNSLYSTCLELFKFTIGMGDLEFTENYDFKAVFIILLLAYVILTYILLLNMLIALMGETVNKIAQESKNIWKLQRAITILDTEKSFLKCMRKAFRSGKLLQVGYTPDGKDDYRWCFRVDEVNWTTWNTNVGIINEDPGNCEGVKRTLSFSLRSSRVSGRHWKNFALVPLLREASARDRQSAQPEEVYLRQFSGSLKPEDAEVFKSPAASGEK
DNA repair nuclease/redox regulator APEX1 (Homo sapiens), sequence (P27695 whole entry, looked up): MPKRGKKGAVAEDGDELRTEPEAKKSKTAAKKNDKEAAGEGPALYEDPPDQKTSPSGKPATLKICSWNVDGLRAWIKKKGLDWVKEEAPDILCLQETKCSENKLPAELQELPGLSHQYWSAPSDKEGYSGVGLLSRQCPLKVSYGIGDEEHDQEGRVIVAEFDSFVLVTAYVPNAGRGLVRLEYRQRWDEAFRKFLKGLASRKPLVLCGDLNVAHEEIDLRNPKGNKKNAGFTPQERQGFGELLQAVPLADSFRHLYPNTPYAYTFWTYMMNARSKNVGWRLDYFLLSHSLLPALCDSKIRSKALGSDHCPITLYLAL
Glutathione peroxidase 1 (Homo sapiens), sequence (P07203 whole entry, looked up): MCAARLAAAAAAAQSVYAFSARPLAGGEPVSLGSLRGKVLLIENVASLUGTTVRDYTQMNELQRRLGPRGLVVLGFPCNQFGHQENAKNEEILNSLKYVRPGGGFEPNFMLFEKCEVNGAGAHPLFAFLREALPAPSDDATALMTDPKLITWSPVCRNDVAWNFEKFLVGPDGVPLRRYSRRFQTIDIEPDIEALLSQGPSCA

Take `OC[C@H]1O[C@@H](n2cnc3c(N[C@H]4CC5CCC4C5)ncnc32)[C@H](O)[C@@H]1O` (stereo partly specified): the compound was classed as inactive in assay [1], in assay [9], in assay [12], in assay [13], in assay [15] and in assay [16]. The Potency entry in assay [2], in [3], in [4], in assay [5], in assay [6] and in [7] was “inactive” in each case. Moreover, the Potency entry in assay [8], in assay [10] and in assay [11] was “inactive” in each case. Further, the activation in assay [14] was 0.875% (inactive).
With `NC(=O)C1=CN(C2OC(COP(=O)(O)OP(=O)(O)OC[C@H]3O[C@@H](n4cnc5c(N)ncnc54)[C@H](OP(=O)(O)O)[C@H]3O)C(O)C2O)C=CC1` (stereo partly specified), the compound was classed as inactive in assay [1], in [9], in [12], in [13], in [15] and in assay [16]. For the same compound, in assay [17] (at 57.5 µM (top of the series)), the activity change, negative = inhibition was -2.12% (inactive). Moreover, the max response in [17] (setting [19]) is -24.1%; in [17] (setting [20]), -21.9%. Further, the Potency entry in assay [2], in [3], in [4], in assay [5], in assay [6] and in assay [7] was “inactive” each time. Further, the Potency result in [8], in assay [10] and in [11] was “inactive” in each case. In assay [14], the activation is -0.125% (inactive).
In the case of `O=C(Cc1ccc(Cl)c(Cl)c1)OCCN1CCCC1`, the outcome in assay [1], in [9], in [12], in assay [13], in assay [15] and in [16] was inactive. In addition, in [17] (at 57.5 µM (top of the series)), the activity change, negative = inhibition is 1.23% (inactive). Also, the figures for the max response in [17] (setting [19]) and in assay [17] (setting [20]) were -1.75% and -0.355%, respectively. For the same compound, the Potency entry in [2], in [3], in assay [4], in assay [5], in assay [6] and in assay [7] was “inactive” throughout. For the same compound, the Potency result in [8], in assay [10] and in assay [11] was “inactive” throughout. Moreover, the activation in assay [14] was 1.06% (inactive).
Take `CN=C(N)NCCCC(N)C(=O)O` (stereo unspecified): the result in [1], in [9], in assay [12], in [13], in assay [15] and in [16] was inactive. In assay [17] (at 57.5 µM (top of the series)), the activity change, negative = inhibition was 0.52% (inactive). For the same compound, the values for the max response in assay [17] (setting [19]) and in assay [17] (setting [20]) were -20% and -19.4%, respectively. The Potency result in assay [2], in [3], in assay [4], in assay [5], in assay [6] and in assay [7] was “inactive” each time. The Potency result in [8], in assay [10] and in [11] was “inactive” throughout. For the same compound, in assay [14], the activation is 0.812% (inactive).
Turning to `CN1C2CC(OC(=O)C(CO)c3ccccc3)CC1C1OC12` (stereo unspecified), the compound was classed as inactive in assay [1], in assay [9], in assay [13], in [15] and in assay [16]. Besides, the Potency entry in [2], in assay [3], in assay [5], in [6], in [7] and in [8] was “inactive” throughout. Moreover, the Potency result in [10] and in assay [11] was “inactive” throughout.
With `CC(C)C1NC(=O)[C@H](CCCCN)NC(=O)[C@@H](Cc2c[nH]c3ccccc23)NC(=O)[C@H](Cc2ccc(O)cc2)NC(=O)[C@H](C)N(C)C(=O)[C@H](Cc2ccccc2)NC1=O` (stereo partly specified), the compound was classed as inactive in [1], in assay [9], in [12], in assay [13], in assay [15] and in assay [16]. In addition, the activity change, negative = inhibition in assay [17] (at 57.5 µM (top of the series)) was 0.502% (inactive). Also, the max response amounted to 25.5% in assay [17] (setting [19]) and 23% in assay [17] (setting [20]). The Potency result in assay [2], in [3], in assay [4], in assay [5], in assay [6] and in [7] was “inactive” throughout. Also, the Potency result in [8], in assay [10] and in [11] was “inactive” throughout. The activation in assay [14] is -0.438% (inactive).
Take `NCCC(=O)NCCc1cnc[nH]1`: the compound was classed as inactive in [1], in assay [9], in assay [12], in assay [13], in [15] and in assay [16]. In assay [17] (at 25.7 µM (top of the series)), the activity change, negative = inhibition is 1.3% (inactive). Also, the max response was determined as 9.26% in [17] (setting [19]) and 15.5% in [17] (setting [20]). Also, the Potency result in [2], in assay [3], in assay [4], in assay [5], in assay [6] and in [7] was “inactive” throughout. Also, the Potency result in [8], in assay [10] and in assay [11] was “inactive” each time. The activation in assay [14] is 1% (inactive).
As to `COc1c2c(nc3ccccc13)OC(C(C)(O)CO)C2` (stereo unspecified), the compound was classed as inactive in assay [1], in assay [9], in [12], in assay [13], in assay [15] and in assay [16]. Besides, the activity change, negative = inhibition in [17] (at 57.5 µM (top of the series)) was 1.22% (inactive). The figures for the max response in [17] (setting [19]) and in [17] (setting [20]) were -18% and -12.2%, respectively. Also, the Potency entry in [2], in assay [3], in assay [4], in assay [5], in assay [6] and in assay [7] was “inactive” in each case. Further, the Potency entry in assay [8], in assay [10] and in assay [11] was “inactive” in each case. For the same compound, the activation in [14] was 0.812% (inactive).
In the case of `Cc1ccccc1N1CCN(S(=O)(=O)C[C@]23CCC(CC2NC(=O)[C@@H](N)CCS(C)(=O)=O)C3(C)C)CC1` (stereo partly specified), the call in [1], in [9], in assay [12], in assay [13], in assay [15] and in assay [16] was inactive. For the same compound, the activity change, negative = inhibition in [17] (at 57.5 µM (top of the series)) was 0.353% (inactive). Besides, the values for the max response in [17] (setting [19]) and in assay [17] (setting [20]) were -14.5% and -10.9%, respectively. Besides, the Potency entry in assay [2], in assay [3], in assay [5], in assay [7], in [8] and in assay [10] was “inactive” in each case. In addition, the Potency entry in assay [11] and in [18] was “inactive” each time. Further, in assay [14], the activation is 1% (inactive).
